Assay [1] can be described thus: inhibitors of TNFa-induced NFkB p65 translocation, primary screen, imaging, HUVEC, MLSMR starter and 10KST1 sets (AID 438;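 active means inhibition above 20% together with a positive visual image hit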;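 further: compound added about 3h40 before a 20 min TNFalpha stimulation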;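 on inhibition: signal is the nuclear over cytoplasmic p65 intensity ratio per well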). Conditions: HUVEC TNFa-induced p65 nuclear translocation; cell count: measured here: nuclei count (cytotoxicity indicator), at 2.08 µM; inhibition: at 2 µM, stronger effect = higher value, 0% TNFa-plus-vehicle, 100% no-TNFa wells.
Assay [2] in a line: inhibitors of mutant huntingtin aggregation, primary screen, imaging, exon1htt(103Q)mCFP cells, high-content imaging (AID 483;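 active means visual image review flags a hit and inhibition of aggregation exceeds 20%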;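 further: compound exposure lasted 3 days before fixation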;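 on nuclei count: percent of the per-plate median nuclei count of sample wells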). Conditions: exon1htt(103Q)mCFP cell line, aggregate imaging, at 2 µM; inhibition of aggregation: stronger effect = higher value; nuclei count: measured here: cell count, toxicity.
Assay [3] can be described thus: inhibitors of E-selectin induction by TNFa, primary screen, imaging, HUVEC, immunofluorescence, MLSMR starter and 10KST1 sets (AID 487;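 active means visually confirmed hit in the image check and inhibition above 20%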;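 on inhibition: signal is fraction of cell area covered by stained E-selectin grains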;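 on nuclei count: 100% = median nuclei count of all wells on the same plate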). The following applies: HUVEC TNFalpha-induced E-selectin immunofluorescence imaging, at 2 µM; inhibition: stronger effect = higher value; nuclei count: measured here: cell number, toxicity.
In assay [4] the target is Voltage-gated potassium channel subunit beta-2 (Rattus norvegicus) (UniProt P62483). The assay is described as follows: KvBeta enzyme negative modulators, primary screen, biochemical, NADPH fluorescence (AID 622;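 active means fluorescence slope higher than the sample average by over 3 SD, cut at about -0.22 in these data, passing the limit was not always enough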;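 further: slope of raw intensity against log time taken from 70 to 1610 s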). Conditions: recombinant KvBeta, 4-cyanobenzaldehyde reduction, at 10 µM, stronger effect = higher value.
Assay [5] has the same target. Nature of the assay: KvBeta positive modulators, primary screen, biochemical, NADPH fluorescence (AID 623;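 active means NADPH fluorescence slope more negative than the mean of all samples by about 3 SD, 99.7% confidence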;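 further: fluorescence intensity change per second fitted from 20 to 320 s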). The following applies: Recombinant KvBeta, NADPH fluorescence decrease slope, 10 min; at 10 µM; stronger effect = lower value.
Assay [6] deals with Alpha-2C adrenergic receptor (Homo sapiens) (UniProt P18825). The assay is described as follows: modulators of alpha2C/GIRK thallium flux, primary screen, cell-based, HEK293 alpha2C/GIRK1/2 (AID 624;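 active means fluorescence slope after compound addition differing from the mean of all screened samples at 99.7% confidence, in either direction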;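 further: slope of fluorescence ratio to pre-addition baseline per second over 15 to 24 s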). The following applies: thallium flux BTC fluorescence, at 10 µM, actives lie on both sides.
Assay [7] can be described thus: inhibitors of Sendai virus-induced IRF3 signaling, primary screen, TLR/RLR signaling modifier project, cell-based, Sendai virus stimulus, luciferase, 10K MLSCN set (AID 602276;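 active means inhibition at or above 50% at 10 µM; inactive means inhibition below 50%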;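 further: firefly luciferase from ISG56 promoter only with Renilla not read in this screen; 0% = Sendai virus plus DMSO and 100% = medium plus DMSO without virus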). Conditions: HEK293 RL24 IRF3 luciferase reporter, at 10 µM, stronger effect = higher value. (A reporter such as luciferase makes a cellular process visible.)
Assay [8] is described as follows: inhibitors of poly I:C-induced TLR3 signaling, primary screen, cell-based, poly I:C stimulus, luciferase, 10K MLSCN set (AID 602277). The following applies: HEK293-TLR3 RL24 IRF3 luciferase reporter, at 10 µM, stronger effect = higher value.

SMILES strings stand for the structures. Calls of active or inactive are those of the source.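 How the source made its calls, unless noted: active means inhibition of the reporter signal at or above 50%; inactive means inhibition below 50%.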

A word on the inhibition: it is the relative decrease from the control value, in per cent.

Voltage-gated potassium channel subunit beta-2 (Rattus norvegicus), sequence (P62483 whole entry, looked up): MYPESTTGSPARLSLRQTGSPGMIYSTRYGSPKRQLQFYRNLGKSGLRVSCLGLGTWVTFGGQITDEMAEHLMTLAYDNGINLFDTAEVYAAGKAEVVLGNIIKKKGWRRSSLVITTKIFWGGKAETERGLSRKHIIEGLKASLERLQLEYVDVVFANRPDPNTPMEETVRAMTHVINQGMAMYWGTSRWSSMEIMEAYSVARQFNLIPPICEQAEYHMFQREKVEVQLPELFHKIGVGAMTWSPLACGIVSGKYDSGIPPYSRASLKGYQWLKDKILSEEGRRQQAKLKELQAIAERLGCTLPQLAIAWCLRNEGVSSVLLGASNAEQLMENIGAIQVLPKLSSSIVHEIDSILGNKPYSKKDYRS
Alpha-2C adrenergic receptor (Homo sapiens), sequence (P18825 whole entry, looked up): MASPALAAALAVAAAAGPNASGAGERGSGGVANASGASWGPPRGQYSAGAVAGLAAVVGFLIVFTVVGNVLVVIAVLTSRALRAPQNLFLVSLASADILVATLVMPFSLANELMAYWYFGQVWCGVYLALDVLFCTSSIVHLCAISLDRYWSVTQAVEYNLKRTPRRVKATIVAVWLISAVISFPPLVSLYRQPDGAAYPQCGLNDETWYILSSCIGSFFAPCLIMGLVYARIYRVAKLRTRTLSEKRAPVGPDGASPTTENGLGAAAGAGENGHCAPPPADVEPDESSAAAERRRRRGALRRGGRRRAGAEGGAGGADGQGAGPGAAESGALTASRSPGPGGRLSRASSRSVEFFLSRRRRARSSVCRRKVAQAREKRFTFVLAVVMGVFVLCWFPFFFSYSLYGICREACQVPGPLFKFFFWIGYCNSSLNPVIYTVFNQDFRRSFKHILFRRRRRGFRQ

In the case of `O=C(NCN1CCCCC1)c1cccnc1`, in assay [1], the cell count was 327. Also, the inhibition in assay [1] was 7% (inactive); in assay [3] it was -20% (inactive); in assay [7], 5.02% (inactive); in assay [8], 35.7% (inactive). In addition, the inhibition of aggregation in assay [2] is -1.5% (inactive). The nuclei count in assay [2] came out at 87.9%; in assay [3], 92.8%. Moreover, in assay [4], the fluorescence slope was -0.488 (inactive). Further, the NADPH fluorescence slope in assay [5] is -4.4e-05 (inactive). Further, in assay [6], the slope was 0.00701 (inactive).
With `COCCNC(=O)C(c1ccc(C)o1)N(Cc1ccc(F)cc1)C(=O)Cn1nnc2ccccc21` (centres undefined), the cell count in assay [1] stood at 591. For the same molecule, the inhibition in assay [1] was -8.1% (inactive); in assay [3], 12.3% (inactive); in assay [7], 9.7% (inactive); in assay [8] it was 24.6% (inactive). Also, in assay [2], the inhibition of aggregation was -12.2% (inactive). For the same molecule, the results for the nuclei count in assay [2] and in assay [3] were 121% and 108%, respectively. In assay [4], the fluorescence slope was -0.381 (inactive). In assay [5], the NADPH fluorescence slope was -7.3e-05 (inactive). Besides, the slope in assay [6] is 0.00726 (inactive).
Take `CC(C)COC(=O)C1C2C=CC3(CN(C(C)c4ccc(Br)cc4)C(=O)C13)O2` (centres undefined): in assay [1], the cell count was 477. For the same molecule, the inhibition in assay [1] was -10.8% (inactive); in assay [3], -32.2% (inactive); in assay [7] it was 11.4% (inactive); in assay [8], 28.5% (inactive). Moreover, in assay [2], the inhibition of aggregation was 28.1% (inactive). The nuclei count in assay [2] was 78.4%; in assay [3], 86.6%. The fluorescence slope in assay [4] was -0.532 (inactive). Besides, in assay [5], the NADPH fluorescence slope is -3.6e-05 (inactive). Also, the slope in assay [6] is 0.00795 (inactive).
Turning to `O=[n+]1cc(-c2ccc(F)cc2)n([O-])c2c1CCC2`, in assay [1], the cell count turned out to be 391. The inhibition is 6.5% (inactive) in assay [1], -70% (inactive) in assay [3], 5.02% (inactive) in assay [7] and 15.4% (inactive) in assay [8]. The inhibition of aggregation in assay [2] is 8.8% (inactive). The nuclei count came out at 103% in assay [2] and 108% in assay [3]. For the same molecule, in assay [4], the fluorescence slope is -0.587 (inactive). The NADPH fluorescence slope in assay [5] is 3.3e-05 (inactive). Besides, in assay [6], the slope is 0.00589 (inactive).
For the molecule `O=c1[nH]c(N2CCCCC2)nc2c1CCCC2`, in assay [1], the cell count worked out at 581. Besides, the inhibition was 0.9% (inactive) in assay [1], 9.4% (inactive) in assay [3], 17% (inactive) in assay [7] and 12.8% (inactive) in assay [8]. Further, the inhibition of aggregation in assay [2] is 5.9% (inactive). Besides, the nuclei count in assay [2] was found to be 107%; in assay [3] it was 102%. In assay [4], the fluorescence slope is -0.265 (inactive). In assay [5], the NADPH fluorescence slope was -2.4e-05 (inactive). In assay [6], the slope is 0.00576 (inactive).
With `COc1ccc(NC(=O)C(C)NS(=O)(=O)c2ccc(NC(C)=O)cc2)cc1Cl` (centres undefined), the cell count in assay [1] turned out to be 788. Further, the inhibition in assay [1] was 2.8% (inactive); in assay [3] it was 6.9% (inactive); in assay [7], 12.1% (inactive); in assay [8], 7.34% (inactive). In addition, the inhibition of aggregation in assay [2] is -14.8% (inactive). Moreover, the nuclei count in assay [2] was found to be 105%; in assay [3] it was 113%. Besides, in assay [4], the fluorescence slope is -0.34 (inactive). Moreover, in assay [5], the NADPH fluorescence slope is 2.4e-05 (inactive). Moreover, the slope in assay [6] is 0.00739 (inactive).
Regarding `CN(C(=O)c1ccco1)c1nnc(C23CC4CC(CC(C4)C2)C3)s1`, the cell count in assay [1] was found to be 681. Moreover, the inhibition in assay [1] was -10% (inactive); in assay [3], -1.5% (inactive); in assay [7], -30.3% (inactive); in assay [8], -32.2% (inactive). Besides, the inhibition of aggregation in assay [2] was -1.7% (inactive). For the same molecule, the nuclei count in assay [2] was found to be 110%; in assay [3], 126%. For the same molecule, in assay [4], the fluorescence slope is -0.408 (inactive). The NADPH fluorescence slope in assay [5] was -1.5e-05 (inactive). The slope in assay [6] was 0.00459 (inactive).
As to `O=C(Nc1ccc(NC(=O)c2ccco2)nc1)c1cccnc1`, the cell count in assay [1] is 505. The inhibition in assay [1] is 19.2% (inactive); in assay [3], 1% (inactive); in assay [7] it was -21.2% (inactive); in assay [8] it was -50% (inactive). Further, the inhibition of aggregation in assay [2] was -0.5% (inactive). In addition, the nuclei count in assay [2] was determined as 93.2%; in assay [3] it was 89.3%. Besides, in assay [4], the fluorescence slope is -0.472 (inactive). The NADPH fluorescence slope in assay [5] is -2.2e-05 (inactive). In addition, in assay [6], the slope was 0.00492 (inactive).
As for `CCOC(=O)C1CCCN(CCCc2ccccc2)C1` (centres undefined), the cell count in assay [1] stood at 361. In addition, the inhibition is -17.4% (inactive) in assay [1], -32.5% (inactive) in assay [3], 6.58% (inactive) in assay [7] and 38% (inactive) in assay [8]. Also, the inhibition of aggregation in assay [2] is -1.3% (inactive). In addition, the nuclei count in assay [2] is 118%; in assay [3] it was 108%. In assay [4], the fluorescence slope was -0.438 (inactive). In addition, the NADPH fluorescence slope in assay [5] is -2.5e-05 (inactive). The slope in assay [6] was 0.00567 (inactive).
For `COc1ccccc1OCCCn1c(=O)oc2ccccc21`, the cell count in assay [1] was found to be 219. Moreover, the inhibition was 3.7% (inactive) in assay [1], -46.5% (inactive) in assay [3], -13.6% (inactive) in assay [7] and -42.9% (inactive) in assay [8]. Further, the inhibition of aggregation in assay [2] is 3.2% (inactive). Also, the results for the nuclei count in assay [2] and in assay [3] were 91.4% and 94.4%, respectively. For the same molecule, in assay [4], the fluorescence slope is -0.506 (inactive). Also, the NADPH fluorescence slope in assay [5] is -4.3e-05 (inactive). The slope in assay [6] is 0.00513 (inactive).
Take `COc1cc2c(cc1OC)C(C)N(C(=O)c1cc3n(n1)C(C(F)(F)F)CC(c1ccco1)N3)CC2` (centres undefined): in assay [1], the cell count is 591. Also, the inhibition is 9.6% (inactive) in assay [1], -22% (inactive) in assay [3], 25.6% (inactive) in assay [7] and 19.1% (inactive) in assay [8]. Also, the inhibition of aggregation in assay [2] was -0.8% (inactive). Moreover, the nuclei count in assay [2] amounted to 97.6%; in assay [3] it was 96.6%. Moreover, the fluorescence slope in assay [4] is -0.613 (inactive). For the same molecule, the NADPH fluorescence slope in assay [5] was 1.3e-05 (inactive). Further, the slope in assay [6] is 0.00369 (inactive).
With `COc1ccc(OC)c(S(=O)(=O)N2CCN(c3c(C)cccc3C)CC2)c1`, the cell count in assay [1] was found to be 622. The inhibition in assay [1] was 1.1% (inactive); in assay [3] it was -9.3% (inactive); in assay [7] it was 9.96% (inactive); in assay [8] it was 30.5% (inactive). Also, the inhibition of aggregation in assay [2] is 30.2% (inactive). The nuclei count amounted to 111% in assay [2] and 102% in assay [3]. Also, in assay [4], the fluorescence slope is -0.541 (inactive). Moreover, in assay [5], the NADPH fluorescence slope was -4.7e-05 (inactive). The slope in assay [6] was 0.00796 (inactive).
`COc1ccc(CCNC(=O)C2=COCCO2)cc1`: in assay [1], the cell count is 596. The inhibition in assay [1] is 4.2% (inactive); in assay [3], 53.6% (active); in assay [7], -14.5% (inactive); in assay [8] it was -26.2% (inactive). Also, the inhibition of aggregation in assay [2] was 51.2% (active). Besides, the nuclei count in assay [2] was determined as 90.3%; in assay [3] it was 99.1%. The fluorescence slope in assay [4] was -0.545 (inactive). In assay [5], the NADPH fluorescence slope was -2.9e-05 (inactive). Moreover, the slope in assay [6] was 0.00546 (inactive).
For `Cc1c(C(=O)NCc2cccnc2)oc2ccc(S(=O)(=O)N3CCCCC3)cc12`, the cell count in assay [1] turned out to be 614. In addition, the inhibition in assay [1] is -17% (inactive); in assay [3], -47.2% (inactive); in assay [7], 19.5% (inactive); in assay [8], 21.4% (inactive). The inhibition of aggregation in assay [2] is 37.3% (active). Further, the nuclei count in assay [2] stood at 117%; in assay [3] it was 107%. Besides, the fluorescence slope in assay [4] is -0.448 (inactive). Besides, the NADPH fluorescence slope in assay [5] is -0.000103 (inactive). The slope in assay [6] was 0.00545 (inactive).
